This is a sample that favours compounds with a hit; in the whole collection about 4.3% have one here.
CF NFkB inh: cystic fibrosis NF-kB activation inhibition. AID 588850. KKLEB NF-kB-GFP reporter, PAF-induced, GFP fluorescence overnight. inhibition, % at 5 µM. hit rate 0.86% among 360,000;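 active = at least 50% inhibition at 5 µM, scaled per plate between neutral and stimulator controls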;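 also: PAF is a Pseudomonas aeruginosa culture filtrate used as stimulus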
MITF TRPM1 inh: reduces MITF-dependent TRPM1 promoter luciferase signal; SK-MEL-5 TRPM1 promoter luciferase, 24 h; inhibition, % at 12.5 µM; hit rate 0.83% among 330,000;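 active = mean inhibition across replicates of 60% or more, whatever share of single replicates reaches that level; inconclusive = some that reach 60%, reason not given; inactive = mean inhibition across replicates below 60%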
KKLEB tox: counter-screen for CF NF-kB inhibitors: cytotoxicity. hit rate 0.36% among 360,000. activity change (cytotoxicity), % at 5 µM. KKLEB CF airway cells viability, ATPlite luminescence, overnight; active compounds read low; cells stimulated with P. aeruginosa culture filtrate. AID 602141;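 active = corrected activity change at or below -50% at 5 µM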
HIF-2a inh: blocks HIF-2a reporter activity | 786-0 RCC cells HIF-2a reporter, luciferase luminescence, overnight | inhibition, % at 18.8 µM | hit rate 0.72% among 360,000 | AID 624352;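 active = inhibition of the luminescence signal of 40% or more relative to plate controls, in a single-dose primary screen at 18.75 µM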
Peg3 prom inh-1: reduces Peg3 promoter-driven luciferase expression in HeLa | HeLa PEG-Prom luciferase reporter, luminescence, overnight | inhibition, % at 20 µM | hit rate 1.7% among 360,000;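 active = inhibition of at least 50% at 20 µM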
CHOP inhibitor: blocks CHOP induction under ER stress. CHO-K1 CHOP-promoter luciferase, tunicamycin-induced, 15-18 h. inhibition, % at 10 µM. hit rate 3.8% among 220,000. AID 2732;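 active = compounds that reduced the stress-induced luciferase reporter signal by more than about 70% of percent inhibition, limit read from the data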
Peg3 prom inh-2: confirmation of Peg3 promoter inhibitors; inhibition, % at 20 µM; HeLa PEG-Prom luciferase reporter, luminescence, overnight; hit rate 84% among 1,300; shares compounds with Peg3 prom inh-1;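 active = at 20 µM dose, 40% or more inhibition averaged across four replicates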
CF NFkB inh conf: confirmation of cystic fibrosis induced NF-kB inhibitors | inhibition, % at 5 µM | shares compounds with CF NFkB inh | hit rate 64% among 1,300 | AID 602472 | KKLEB CF airway cells, PAF-induced NF-kB-GFP fluorescence, overnight; in the data active = inhibition above about 40%;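 also: stimulus PAF is a Pseudomonas aeruginosa filtrate and not platelet activating factor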
Mdm2-MdmX confirm: confirmation of inhibitors of human Mdm2/MdmX interaction, set 2 | inhibition, % at 8 µM | hit rate 99% among 740 | SaOS-2 split-luciferase Mdm2/MdmX complementation, luminescence | shares compounds with HIF-2a inh | AID 504601;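 active = mean inhibition of the luminescence signal across two replicates at or above 26 percent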
Target sequence (O15151 whole entry, looked up): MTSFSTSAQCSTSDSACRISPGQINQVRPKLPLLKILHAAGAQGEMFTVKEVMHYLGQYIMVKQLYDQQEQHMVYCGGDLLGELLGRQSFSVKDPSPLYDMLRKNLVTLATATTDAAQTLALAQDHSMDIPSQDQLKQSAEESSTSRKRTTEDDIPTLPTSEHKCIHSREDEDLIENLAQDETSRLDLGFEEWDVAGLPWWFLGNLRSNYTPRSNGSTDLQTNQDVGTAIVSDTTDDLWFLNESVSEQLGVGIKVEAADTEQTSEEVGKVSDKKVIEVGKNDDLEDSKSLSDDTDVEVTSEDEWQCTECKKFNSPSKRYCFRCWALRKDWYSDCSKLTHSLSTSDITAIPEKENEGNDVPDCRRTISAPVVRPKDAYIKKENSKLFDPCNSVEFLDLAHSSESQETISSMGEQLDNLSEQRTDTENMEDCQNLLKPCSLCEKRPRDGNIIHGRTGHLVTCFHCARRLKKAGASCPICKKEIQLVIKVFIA
Target sequence (Q00987 whole entry, looked up): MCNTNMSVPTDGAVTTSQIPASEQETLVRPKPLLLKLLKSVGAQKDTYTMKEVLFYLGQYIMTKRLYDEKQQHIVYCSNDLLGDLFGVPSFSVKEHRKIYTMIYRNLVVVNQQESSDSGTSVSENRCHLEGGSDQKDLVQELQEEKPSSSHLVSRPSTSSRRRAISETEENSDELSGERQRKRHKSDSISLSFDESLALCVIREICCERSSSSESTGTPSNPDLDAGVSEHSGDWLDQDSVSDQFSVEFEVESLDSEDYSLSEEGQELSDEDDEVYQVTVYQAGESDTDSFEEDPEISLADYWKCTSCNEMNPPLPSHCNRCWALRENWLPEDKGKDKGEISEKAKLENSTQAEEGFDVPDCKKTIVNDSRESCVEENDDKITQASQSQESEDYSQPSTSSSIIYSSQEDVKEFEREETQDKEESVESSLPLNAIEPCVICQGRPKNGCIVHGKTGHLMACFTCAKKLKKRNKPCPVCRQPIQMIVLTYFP
HIF-2a inh conf: confirmation of HIF-2a inhibitors; shares compounds with HIF-2a inh; 786-0 RCC cells, HIF-2a luciferase reporter luminescence, overnight; inhibition, % at 18.8 µM; hit rate 56% among 1,800; AID 651580;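 active = mean inhibition across four replicates of at least 40 percent at the single tested concentration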
HIF-1a cs: HIF-1a inhibition counter-screen for HIF-2a hits; shares compounds with HIF-2a inh; hit rate 72% among 1,800; inhibition, % at 18.8 µM; MiaPaCa-2 HIF-1a luciferase reporter, desferoxamine, overnight;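 active = mean inhibition of the reporter signal across four replicates at the single tested dose of 50% or more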
A number is an active result; 0 = inactive; ? = inconclusive; - = not tested or not shown.

SMILES	CF NFkB inh	MITF TRPM1 inh	KKLEB tox	HIF-2a inh	Peg3 prom inh-1	CHOP inhibitor	CF NFkB inh conf	others
CCCCC(=O)NC(c1ccccc1OC)c1ccc2cccnc2c1O (stereo not given)	0	78	0	0	62	72	-	Peg3 prom inh-2=69;Mdm2-MdmX confirm=87
C=C1C(=O)[C@]23C[C@H]1CC[C@H]2[C@]1(C)[C@@H](O)CC[C@@](C)(C(=O)O)[C@H]1C[C@@H]3O	83.5	-	0	0	0	-	82.8
COc1ccc(-c2cn[nH]c2-c2ccc(O)cc2O)cc1	70.3	0	0	0	0	-	93.9
FC(F)(F)c1ccccc1Cc1c(-c2cccc(Cl)c2)nc2c3ccccc3ccn12	-	-	-	0	-	-	-
COC(=O)c1cc(NC(=O)Nc2cccc(Cl)c2)ccc1Cl	50	0	0	0	0	95	0
Cn1cnnc1Sc1ccc(/C=C/C(=O)c2ccc(O)cc2)cc1[N+](=O)[O-]	59	0	0	0	110	0	0
O=C(Cc1cnc2ncnn2c1)N1CCc2c([nH]c3ccccc23)C1c1ccccc1F (stereo not given)	0	0	0	0	0	0	-
CCCC(=O)NC(c1ccc(C)cc1)c1ccc2cccnc2c1O (stereo not given)	0	-	0	0	63	-	-	Peg3 prom inh-2=67;Mdm2-MdmX confirm=89
CC[C@]12c3[nH]c4ccccc4c3CCN1C(=O)C(CC(=O)NC/C=C(\C)CCC=C(C)C)C[C@@H]2C(=O)N1CCN(C(=O)c2ccco2)CC1 (stereo not given in full)	0	0	0	0	0	-	-
O=C(Nc1cccc(Cl)c1)Nc1cc(S(=O)(=O)N2CCCCC2)ccc1Cl	50	80	0	0	66	87	75
COc1cccc(-c2cnc3c(NC=O)cc(-c4cc(OC)c(OC)c(OC)c4)cn23)c1	0	-	0	0	0	-	-
O=C(C[C@@H]1C=C[C@H](NS(=O)(=O)c2ccccc2F)[C@@H](CO)O1)NCCCN1CCOCC1	-	-	-	0	-	-	-
Cc1cccc(NC(=O)Nc2ccc(C#N)cc2)n1	75.2	0	0	0	62.0	77.2	97.8
COc1cccc(CNC(=O)[C@@H]2CCCN2C(=O)[C@H]2CCCCN2C(=O)c2ccc(Cl)cc2)c1	-	-	-	0	-	-	-
CC1=C(C(=O)OCc2ccc3c(c2)OCO3)C(c2ccc(Cl)cc2)NC(=O)N1 (stereo not given)	93	0	0	0	53	-	-	Peg3 prom inh-2=0;Mdm2-MdmX confirm=95
C/C(=C\[C@@H](NP(=O)(c1ccccc1)c1ccccc1)c1ccccc1)CO[Si](c1ccccc1)(c1ccccc1)C(C)(C)C	54	0	0	0	0	-	0
Cc1ccc(N(C)C(=O)c2cc(S(=O)(=O)N3CCCCC3)c[nH]2)cc1	50.3	0	0	0	0	-	56.4
Cn1c(SCc2ccccc2C#N)nnc1-c1ccncc1	0	0	0	0	0	-	-
CCCC(=O)NC(c1ccc(Cl)cc1)c1ccc2cccnc2c1O (stereo not given)	0	75	0	0	57	-	-	Peg3 prom inh-2=65;Mdm2-MdmX confirm=92
COc1c(C(O)CC(C)C)ccc2c1C(=O)OCc1cc(C)cc(O)c1O2 (stereo not given)	0	0	0	0	0	0	-
O=C(O)COc1ccccc1C(Nc1cccnc1)c1cc(Cl)c2cccnc2c1O (stereo not given)	0	0	0	0	0	0	-
O=C(Nc1cc(-c2nc3ncccc3o2)ccc1Cl)c1ccc([N+](=O)[O-])o1	80	79	0	0	88	-	0
COC(=O)c1c(NC(=O)CN2C(=O)C(=O)N(C(C)C)C2=O)sc(C)c1C	0	0	0	0	0	-	-
O=C(Nc1ccc(N2CCOCC2)cc1)c1cnsn1	0	79	0	75	101	78	-	Peg3 prom inh-2=74;HIF-2a inh conf=88;HIF-1a cs=84
CN(C)CCCN(C(=O)CCSc1ccccc1)c1nc2cc3c(cc2s1)OCO3	55.9	0	0	0	91.1	0	49.4
SMILES	CF NFkB inh	MITF TRPM1 inh	KKLEB tox	HIF-2a inh	Peg3 prom inh-1	CHOP inhibitor	CF NFkB inh conf	others
O=C(NCCc1ccc(Cl)cc1)Nc1ccc(Cl)cc1	0	0	0	0	0	0	-
O=C(Nc1cccc(Cl)c1)Nc1ccc(Br)cc1F	59	0	0	0	0	91	0
CC(=O)NC(c1ccc(Cl)cc1Cl)c1ccc2cccnc2c1O (stereo not given)	0	0	0	0	56	-	-	Peg3 prom inh-2=59;Mdm2-MdmX confirm=86
O=C(/C=C/c1cc(Br)ccc1O)c1ccco1	94	0	0	94	107	0	-	Peg3 prom inh-2=99;HIF-2a inh conf=46;HIF-1a cs=102
O=C(NCC(c1ccc(F)cc1)N1CCOCC1)c1ccc([N+](=O)[O-])o1 (stereo not given)	64.2	0	0	0	0	-	0
COc1ccc(NC(=O)C2CCN(S(=O)(=O)c3cn(C)nc3C)CC2)cc1	0	0	0	0	0	-	-
O=C1[C@H](Cc2ccccc2)NCCCC[C@H](c2ccc(Cl)cc2)N1Cc1ccccc1	59	0	0	0	0	-	0
CC(=O)NC(c1ccco1)c1cc(F)c2cccnc2c1O (stereo not given)	0	0	0	0	0	-	-
COc1ccc(S(=O)(=O)N2CCCCC2)cc1C(=O)N1CCCC1	0	0	0	0	0	-	-
Cc1ccc(-c2ccc([C@H]3[C@H]4C=CC[C@@H](C)[C@@H]4C(=O)N3Cc3ccccc3)c(F)c2)cc1	0	0	0	0	0	0	-
CCNC(=O)C1CCCN(C(=O)c2cnc3ccccc3n2)CC1 (stereo not given)	0	-	0	0	0	-	-
CN(C)CCNc1ncnc2c1sc1nc(N3CCOCC3)c3c(c12)CC(C)(C)SC3	0	77	0	54	81	0	-	Peg3 prom inh-2=94;HIF-2a inh conf=0;HIF-1a cs=80
C=C1C(=O)[C@]23C[C@H]1CC[C@H]2[C@]1(C)[C@@H](OC(C)=O)CC[C@@](C)(C(=O)O)[C@H]1C[C@@H]3O	92.5	-	0	0	92.7	-	92.6
O=C(Nc1ccccc1N1CCOCC1)c1cnccn1	0	0	0	0	0	0	-
Cc1cc(C(=O)N2CCN(c3cc(Cl)ccc3C)CC2)on1	0	0	0	0	0	-	-
Cc1ccc(N(Cc2cc(=O)[nH]c3ccccc23)C(=O)CCl)c(C)c1	0	?	0	0	71	-	-	Peg3 prom inh-2=76;Mdm2-MdmX confirm=101

Screening results from PubChem BioAssay.
